The values below come from PubChem BioAssay (NCI).

Among the test systems are HCT-15 colon; HT29 colon; SNB-75 CNS; SNB-19 CNS; U251 CNS; PC-3 prostate; SK-MEL-5 melanoma; UACC-62 melanoma; LOX IMVI melanoma; SK-MEL-28 melanoma; SK-MEL-2 melanoma; EKVX NSCLC; SN12C renal; UO-31 renal; TK-10 renal; ACHN renal; CAKI-1 renal; A498 renal; CCRF-CEM leukemia; MOLT-4 leukemia.
Holding throughout (assay): NCI-60 one-dose screen, 48 h (100 = growth as untreated, 0 = no growth, -100 = all killed)
What all share (conditions): 10 µM unless noted

Molecules are shown by their SMILES. Values joined by “and” are separate entries in the source; they are usually repeats but may differ in a detail not shown here. Equal entries are not always repeated. The panel holds about 83,000 compounds, 20% with a hit somewhere; the sample as a whole holds those more often.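 In brief: 96-well plates, 48 h treatment, single concentration, percent growth endpoint.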 Active and inactive are the calls of the source. Rule for the calls: active = growth percent below 10; inactive = the rest.

In the case of `Fc1ccccc1Nc1n[nH]c(=S)s1`, the growth was 98.3% (inactive) in the assay with HCT-15 colon; 103% (inactive) with HT29 colon; 101% (inactive) with SNB-75 CNS; 104% (inactive) in the assay on SNB-19 CNS; 101% (inactive) with U251 CNS; 106% (inactive) with PC-3 prostate. For the same compound, the growth in the assay on SK-MEL-5 melanoma was 101% (inactive); with UACC-62 melanoma, 95.3% (inactive); in the assay with LOX IMVI melanoma it was 128% (inactive); in the assay with SK-MEL-28 melanoma it was 102% (inactive); in the assay on SK-MEL-2 melanoma, 116% (inactive); with EKVX NSCLC, 136% (inactive). Moreover, the growth is 99.9% (inactive) in the assay with SN12C renal; 95.5% (inactive) in the assay with UO-31 renal; 115% (inactive) in the assay with TK-10 renal; 110% (inactive) with ACHN renal; 113% (inactive) in the assay with CAKI-1 renal; 94.6% (inactive) with A498 renal. Moreover, the growth is -60% (active) in the assay on CCRF-CEM leukemia and 114% (inactive) in the assay with MOLT-4 leukemia.
Regarding `Cc1n[nH]c(=O)n(/N=C\c2c[nH]c3ccccc23)c1=O`, the growth was 105% (inactive) in the assay on HCT-15 colon; 101% (inactive) with HT29 colon; 84% (inactive) in the assay with SNB-75 CNS; 105% (inactive) in the assay with SNB-19 CNS; 98.8% (inactive) with U251 CNS; 97.9% (inactive) in the assay with PC-3 prostate. Further, the growth in the assay on SK-MEL-5 melanoma was 102% (inactive); in the assay on UACC-62 melanoma, 107% (inactive); in the assay with LOX IMVI melanoma it was 99.4% (inactive); in the assay with SK-MEL-28 melanoma it was 105% (inactive); in the assay on SK-MEL-2 melanoma, 104% (inactive); in the assay with EKVX NSCLC, 109% (inactive). Moreover, the growth in the assay with SN12C renal is 99.8% (inactive); in the assay on UO-31 renal, 60.6% (inactive); in the assay with TK-10 renal, 100% (inactive); in the assay on ACHN renal, 98.5% (inactive); with CAKI-1 renal, 98.4% (inactive); in the assay with A498 renal, 103% (inactive). For the same compound, the results for the growth with CCRF-CEM leukemia and in the assay with MOLT-4 leukemia were 95.9% (inactive) and 91.6% (inactive), respectively.
As for `Cn1cc(-c2cc3c(Nc4ccc(CC(=O)Nc5cc(C(C)(C)C)on5)cc4)ncnc3[nH]2)cn1`, the growth in the assay with HCT-15 colon was 17.5% (inactive) and 34.6% (inactive); in the assay with HT29 colon it was -8.17% (active) and -11.7% (active); in the assay on SNB-75 CNS it was -44.8% (active) and -42.3% (active); in the assay on SNB-19 CNS, 2.07% (active) and 3.84% (active); with U251 CNS, 0.087% (active) and -9.38% (active); in the assay with PC-3 prostate it was -21.4% (active) and 1.57% (active). Further, the growth with SK-MEL-5 melanoma was -50.7% (active) and 1.16% (active); in the assay with UACC-62 melanoma, -77.9% (active) and -80% (active); with LOX IMVI melanoma, 1.91% (active) and 2.35% (active); with SK-MEL-28 melanoma it was -20.2% (active) and -18.4% (active); with SK-MEL-2 melanoma it was -60.5% (active) and -81% (active); with EKVX NSCLC it was 6.89% (active) and 10.1% (inactive). In addition, the growth in the assay on SN12C renal is -10.9% (active) and -7.98% (active); with UO-31 renal, -11.4% (active) and 9.42% (active); in the assay with TK-10 renal it was 0.328% (active) and -17.2% (active); in the assay with ACHN renal, -6.75% (active) and 6.73% (active); in the assay with CAKI-1 renal, -10.5% (active) and 7.18% (active); with A498 renal, -60.1% (active). Moreover, the growth in the assay on CCRF-CEM leukemia is 14.3% (inactive) and 5.35% (active); in the assay with MOLT-4 leukemia it was 9.74% (active) and 5.37% (active).
On to `CCN1CCN(CCNc2nccc(-c3c(-c4cccc(O)c4)nc4sccn34)n2)S1(=O)=O`, for which the growth in the assay with HCT-15 colon is 67.7% (inactive) and 59% (inactive); in the assay on HT29 colon it was 45.3% (inactive) and 50.4% (inactive); in the assay on SNB-75 CNS, 62.6% (inactive) and 50.2% (inactive); with SNB-19 CNS it was 104% (inactive) and 117% (inactive); in the assay with U251 CNS it was 90.4% (inactive) and 93.2% (inactive); with PC-3 prostate, 63.9% (inactive) and 77.9% (inactive). Besides, the growth in the assay with SK-MEL-5 melanoma was 51% (inactive) and 32.4% (inactive); with UACC-62 melanoma, 0.351% (active) and 0.223% (active); in the assay on LOX IMVI melanoma it was 37.7% (inactive) and 30.9% (inactive); with SK-MEL-28 melanoma, 23.7% (inactive) and 20.5% (inactive); in the assay with SK-MEL-2 melanoma it was 11.2% (inactive) and 27.5% (inactive); in the assay on EKVX NSCLC it was 110% (inactive) and 111% (inactive). Also, the growth in the assay with SN12C renal is 75.8% (inactive) and 66.7% (inactive); in the assay on UO-31 renal, 67.9% (inactive) and 58.3% (inactive); in the assay on TK-10 renal, 92.8% (inactive); in the assay with ACHN renal it was 47.5% (inactive) and 33.5% (inactive); in the assay on CAKI-1 renal it was 44.2% (inactive) and 34% (inactive); in the assay on A498 renal, 74.2% (inactive) and 66.8% (inactive). Further, the growth in the assay with CCRF-CEM leukemia is 67.4% (inactive) and 62.1% (inactive); in the assay with MOLT-4 leukemia, 89.7% (inactive) and 81.7% (inactive).
On to `CN(C)c1ccc2nc3ccc(=[N+](C)C)cc-3sc2c1`, for which the growth is 28.5% (inactive) and 36.7% (inactive) in the assay on HCT-15 colon; 26.6% (inactive) and 19.8% (inactive) and 74.9% (inactive) with HT29 colon; 49.4% (inactive) and 90.2% (inactive) in the assay on SNB-75 CNS; 24.7% (inactive) and 23% (inactive) and 39.5% (inactive) in the assay with SNB-19 CNS; 3.44% (active) and -10.6% (active) and 8.51% (active) in the assay on U251 CNS; 13.7% (inactive) and 19.8% (inactive) and 32.8% (inactive) in the assay with PC-3 prostate. Moreover, the growth in the assay with SK-MEL-5 melanoma was -85.2% (active) and 5.71% (active) and 13.6% (inactive); in the assay with UACC-62 melanoma, -19.7% (active) and 7.25% (active) and 56.5% (inactive); with LOX IMVI melanoma it was 7.11% (active) and 5.63% (active) and 34.6% (inactive); in the assay on SK-MEL-28 melanoma, 20% (inactive) and 45.9% (inactive) and 75% (inactive); in the assay on SK-MEL-2 melanoma, 20% (inactive) and 47.3% (inactive) and 79.6% (inactive); in the assay with EKVX NSCLC it was 41.7% (inactive) and 46.9% (inactive). Also, the growth in the assay on SN12C renal was 24.3% (inactive) and 12.5% (inactive) and 9.23% (active); in the assay with UO-31 renal, 62.3% (inactive) and 57.2% (inactive) and 78.6% (inactive); in the assay on TK-10 renal, 58.1% (inactive) and 73.9% (inactive) and 110% (inactive); with ACHN renal it was 24.6% (inactive) and 24.4% (inactive) and 83% (inactive); in the assay with CAKI-1 renal, 30.9% (inactive) and 23.4% (inactive) and 83.2% (inactive); in the assay with A498 renal, 58.4% (inactive) and 75.9% (inactive). For the same compound, the growth in the assay with CCRF-CEM leukemia was 2.85% (active) and 26.7% (inactive) and 24% (inactive); in the assay on MOLT-4 leukemia, 24.4% (inactive) and 21.7% (inactive) and 32.9% (inactive).
